Data: article PMC5540273 (PLoS ONE, 2017)

Experiments:
Conditions in all cases: concentration: 1 μM, replicates: in singlicate; n = 1
TRKC = test system: T1, TRKC
T1 construct: gene NTRK3

TRPM6 = test system: TRPM6
TSSK1B = test system: TSSK1B
TSSK3 = test system: TSSK3
TTK = test system: TTK
TXK = test system: TXK
[1] = test system: TYK2(JH1domain-catalytic)
[2] = test system: TYK2(JH2domain-pseudokinase)
TYRO3 = test system: TYRO3
ULK1 = test system: ULK1
ULK2 = test system: ULK2
ULK3 = test system: ULK3
VEGFR2 = test system: T2, VEGFR2
T2 construct: gene KDR

VPS34 = test system: T3, VPS34
T3 construct: gene PIK3C3

VRK2 = test system: VRK2
WEE1 = test system: WEE1
WEE2 = test system: WEE2
WNK1 = test system: WNK1
WNK2 = test system: WNK2
WNK3 = test system: WNK3
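Further: KINOMEscan kinase panel screen.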

SMILES | %Inh (TRKC) | %Inh (TRPM6) | %Inh (TSSK1B) | %Inh (TSSK3) | %Inh (TTK) | %Inh (TXK) | %Inh [1] | %Inh [2] | %Inh (TYRO3) | %Inh (ULK1) | %Inh (ULK2) | %Inh (ULK3) | %Inh (VEGFR2) | %Inh (VPS34) | %Inh (VRK2) | %Inh (WEE1) | %Inh (WEE2) | %Inh (WNK1) | %Inh (WNK2) | %Inh (WNK3)
Fc1ccc(Nc2nccc(-c3c(-c4ccc(Cl)cc4)nn4ncccc34)n2)cc1F [GW829058] | 35% | 20% | 0% | 33% | 8% | 19% | 20% | 40% | 8% | 45% | 100% | 33% | 25% | 5% | 34% | 10% | 2% | 42% | 0% | 41%
NC(=O)c1sc(-n2cnc3ccccc32)cc1OCc1ccccc1F [GSK1024306] | 16% | 0% | 0% | 20% | 12% | 0% | 13% | 28% | 0% | 0% | 0% | 9% | 6% | 31% | 7% | 7% | 0% | 3% | 27% | 23%
COC(=O)c1c(-c2ccccc2)c2cc(Cl)ccc2c(=O)n1Cc1ccc(S(C)(=O)=O)cc1 | 17% | 0% | 0% | 0% | 7% | 0% | 0% | 2% | 0% | 0% | 0% | 0% | 0% | 0% | 10% | 0% | 0% | 0% | 4% | 0%
O=C(c1ccc(-c2cc(-c3c[nH]nc3-c3ccccn3)ccn2)cc1)N1CCCC1 [GW792479] | 0% | 0% | 0% | 0% | 29% | 23% | 0% | 15% | 0% | 0% | 0% | 0% | 0% | 26% | 0% | 30% | 0% | 0% | 0% | 0%
N#Cc1ccc(Oc2ccc(Nc3ncnc4cc[nH]c34)cc2Cl)cc1 | 21% | 0% | 0% | 0% | 16% | 2% | 12% | 11% | 0% | 14% | 34% | 30% | 12% | 0% | 3% | 28% | 8% | 0% | 7% | 0%
Cc1cccc(-c2nc(Nc3ccc4[nH]nnc4c3)c3ccccc3n2)n1 [GW867587] | 0% | 0% | 0% | 0% | 0% | 0% | 0% | 42% | 0% | 0% | 0% | 0% | 0% | 0% | 20% | 0% | 0% | 0% | 0% | 0%
Cl.Cn1ccc(-c2cccc(Nc3ccnc4cc(-c5nccs5)ccc34)c2)n1 [GW525701] | 43% | 0% | 3% | 6% | 0% | 14% | 30% | 49% | 0% | 0% | 0% | 0% | 0% | 0% | 7% | 11% | 0% | 17% | 18% | 50%
CSc1nn2c(=O)cc(N3CCOCC3)nc2n1Cc1cccc(Cl)c1Cl [GSK2347225] | 0% | 0% | 26% | 30% | 0% | 0% | 12% | 0% | 5% | 7% | 0% | 0% | 0% | 97.1% | 0% | 29% | 35% | 11% | 18% | 4%
CCc1nc(-c2cccc(N(C)S(=O)(=O)c3ccccc3)c2)c(-c2ccnc(Nc3ccc(N4CCN(C(C)=O)CC4)nc3)n2)s1 [GSK1645895] | 0% | 56% | 0% | 15% | 9% | 15% | 0% | 14% | 0% | 4% | 0% | 9% | 31% | 0% | 0% | 0% | 0% | 3% | 0% | 16%
Cc1cc(N2CCC(NS(=O)(=O)c3ccc(F)cc3)CC2)nc(Nc2cccc(C#N)c2)n1.O=C(O)C(F)(F)F [GSK1653537] | 0% | 0% | 27% | 8% | 1% | 0% | 0% | 2% | 0% | 0% | 0% | 4% | 0% | 0% | 0% | 10% | 15% | 6% | 13% | 2%
Clc1cc(Nc2ncnc3cc[nH]c23)ccc1OCc1ccccn1 | 0% | 0% | 44% | 0% | 19% | 11% | 8% | 28% | 0% | 9% | 14% | 21% | 6% | 13% | 9% | 0% | 0% | 0% | 1% | 20%
Cl.c1ccc(Cn2ncc3cc(Nc4ncnc5ccccc45)ccc32)cc1 [GW273749] | 0% | 37% | 0% | 11% | 18% | 11% | 0% | 12% | 0% | 19% | 0% | 5% | 20% | 0% | 0% | 10% | 3% | 3% | 3% | 0%
Cn1ccc2ncnc(Oc3ccc(NC(=O)Nc4cccnc4)c(Cl)c3)c21 | 0% | 0% | 0% | 2% | 1% | 0% | 0% | 0% | 0% | 0% | 8% | 0% | 74% | 0% | 0% | 0% | 28% | 0% | 0% | 0%
O=C(Nc1n[nH]c2nc(-c3ccco3)c(Br)cc12)c1ccc(CN2CCCC2)cc1.O=C(O)[C@H](O)[C@@H](O)C(=O)O [SB-742352] | 0% | 0% | 0% | 0% | 0% | 2% | 0% | 0% | 0% | 13% | 0% | 27% | 48% | 0% | 0% | 0% | 4% | 0% | 0% | 0%
Fc1cccc(COc2ccc(Nc3ncnc4cc[nH]c34)cc2Cl)c1 | 0% | 0% | 0% | 0% | 4% | 0% | 19% | 28% | 19% | 24% | 14% | 34% | 16% | 18% | 13% | 12% | 4% | 0% | 14% | 0%
